Assay outcomes deposited in PubChem BioAssay by The Scripps Research Institute Molecular Screening Center.
M4 PAM: positive allosteric modulators of human muscarinic M4 receptor | activation, % at 3 µM | 360,000 compounds, 0.4% hits | CHO-K1 hM4/Gqi5, Fluo-8 calcium fluorescence, ACh EC20; 0% = ACh EC20, 100% = maximal ACh | P08173 | AID 624126;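 active means activation above its plate's cutoff, the mean activation of sample wells plus 3 SD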
Target sequence (P08173 whole entry, looked up): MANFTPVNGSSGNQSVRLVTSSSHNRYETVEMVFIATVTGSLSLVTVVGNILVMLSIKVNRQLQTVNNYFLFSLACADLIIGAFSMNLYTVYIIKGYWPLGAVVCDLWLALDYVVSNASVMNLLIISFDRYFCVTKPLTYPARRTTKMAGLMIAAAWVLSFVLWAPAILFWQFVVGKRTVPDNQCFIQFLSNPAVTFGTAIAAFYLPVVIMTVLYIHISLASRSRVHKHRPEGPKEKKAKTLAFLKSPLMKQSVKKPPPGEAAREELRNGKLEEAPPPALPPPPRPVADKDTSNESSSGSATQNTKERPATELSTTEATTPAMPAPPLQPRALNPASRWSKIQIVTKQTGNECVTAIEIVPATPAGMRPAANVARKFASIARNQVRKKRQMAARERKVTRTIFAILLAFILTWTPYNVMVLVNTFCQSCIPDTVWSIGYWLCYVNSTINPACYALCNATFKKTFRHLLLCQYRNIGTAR
CHO-K1 Ca PAM: nonselective activator or artifact in parental CHO-K1 calcium assay. activation, % at 3 µM. ATP EC20, Fluo-8 calcium fluorescence; 0% at ATP EC20, 100% at ATP max. 360,000 compounds, 0.02% hits;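 active means activation above the run cutoff, the mean activation of all test compounds plus 3 SD, cut at about 40% in these data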;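 further: peak over basal fluorescence ratio in a 140 s read after ATP addition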
CHO-K1 Ca ag: M1 agonist counterscreen hit in parental CHO-K1 cells. Fluo-8 calcium fluorescence; scaled to maximal ATP response, vehicle zero. activation, % at 3 µM. 360,000 compounds, 0.48% hits. AID 602248; in the data active means activation above about 15%;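 further: untransfected CHO-K1 host cells lacking M1 receptor as counterscreen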
CHO-K1 Ca antag: M1 antagonist counterscreen hit in parental CHO-K1 cells; ATP-induced calcium, Fluo-8 fluorescence; inhibition, % at 3 µM; 360,000 compounds, 0.6% hits; AID 602250;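 active means inhibition above a per-plate cutoff, the plate's mean sample inhibition plus 3 SD, cut at about 24% in these data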;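 further: 0% = DMSO plus EC80 ATP and 100% = DMSO alone without ATP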
M4 ag: agonists of human muscarinic M4 receptor (CHRM4). P08173. CHO-K1 hM4/Gqi5, Fluo-8 calcium fluorescence; vehicle 0%, full acetylcholine response 100%. activation, % at 3 µM. 360,000 compounds, 0.14% hits;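 active means activation above the run mean over all test wells plus 3 SD, cut at about 32% in these data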;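 further: peak over basal fluorescence ratio per well then scaled between controls; 0% = DMSO wells and 100% = acetylcholine at EC100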
M4 antag: antagonists of human muscarinic M4 receptor (CHRM4) | CHO-hM4 cells, ACh EC80, Fluo-8 calcium fluorescence | 360,000 compounds, 0.73% hits | P08173 | inhibition, % at 3 µM;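 active means inhibition above its plate's cutoff, the mean inhibition of sample wells plus 3 SD, cut at about 27% in these data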;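 further: 0% = acetylcholine EC80 with DMSO and 100% = DMSO without agonist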
Numbers without * were called inactive; ! = not active in a repeat. In the library only some 2% were active in any assay of this set; here they are far more common.

SMILES	M4 PAM	CHO-K1 Ca PAM	CHO-K1 Ca ag	CHO-K1 Ca antag	M4 ag	M4 antag
O=C(CCl)N1c2ccccc2Oc2ccc3ccccc3c21	-12	6	9	16	48*	32*
Cc1cccc(Nc2nc(N)nc(N)c2N=O)c1	3	1	29*	-1	3	-16
CCOC(=O)Nc1nc2ccccc2s1	-4	8	2	-16	1	-1
COc1cc(C(=O)N/N=C(\C)Cn2nc([N+](=O)[O-])cc2C)ccc1O	-2	-12	0	28*	1	3
NC(=S)NN=C(c1ccc(F)cc1)C1CC1	2	25	0	2	1	-9
C[C@]12CC[C@H]3[C@@H](CCC4=CC(=O)CC[C@@]43C)[C@@H]1CC[C@@H]2C(=O)CO	-1	16	1	-16	2	-6
CCC(C)(C)c1ccc(OCCCC[n+]2cccc(C)c2)c(C(C)(C)CC)c1	-17	28	14	10	2	47*
O=C1CCN2C=Nc3cccc4ccc1c2c34	0	-8	18*	-2	14	1
CCCC(=O)N1CCN(c2ccc(NC(=O)c3cc4ccccc4o3)cc2Cl)CC1	-21	-4	13	20	19	38*
Cc1ccc(O)c(C(=O)c2cnc3c(c2)c(=O)n(C)c(=O)n3C)c1	5	8	0	-1	2	-3
Cc1sc2ncnc(N3CCC(C(=O)Nc4cc(Cl)ccc4Cl)CC3)c2c1C	56*	-1	0	-5	36*	34*
CCCC(=O)N1CCC1(C)C(=O)Nc1ccc2nc(C)ccc2c1 (centres undefined)	5	21	1	-17	3	-20
O=[N+]([O-])c1ccc(O)c(/C=N/Nc2nn[nH]n2)c1	24*	0	0	17	4	-5
Cc1ccccc1NC(=O)CNC(=O)c1ccc(C(F)(F)F)cc1	5	-12	0	3	1	-3
CSCCC(C(=O)Nc1c(C)cccc1C)N(Cc1ccccc1)Cc1ccccc1 (centres undefined)	8	-3	1	-4	3	-15
O=[N+]([O-])/C=C\c1ccc(N2CCCC2)c(F)c1	-23	-3	27*	18	41*	34*
NS(=O)(=O)c1ccc(NC(=O)C2Cc3ccccc3C(=O)O2)cc1 (centres undefined)	26*	4	0	-1	2	-9
Cc1cccc(NNC(=S)Nc2ccccc2)c1	7	-11	-1	25*	0	-9
CCOc1ccc(S(=O)(=O)NCCC(=O)NCCCSc2ccccc2)cc1	-2	-1	1	-1	5	-7
CN(CC(=O)Nc1ccccc1C(F)(F)F)C(=O)CC1OC(=O)c2ccccc21 (centres undefined)	0	6	1	-6	1	6
COc1ccc(NS(=O)(=O)c2ccc(C(=O)N3CCN(c4ccc(F)cc4)CC3)cc2)cc1	-8	-7	16*	1	29	-1
Cn1ccnc1C(=O)c1ccc(Cl)c(S(=O)(=O)N2CCOCC2)c1	-12	4	1	-12	2	-4
CCN(CC)CCNS(=O)(=O)c1ccc2c3c(cccc13)C(=O)N2	2	-8	1	-14	0	-1
Cc1cc(C)cc(NC(=O)c2ccc3nc[nH]c3c2)c1	-3	1	0	1	1	-3
CN(CCOc1ccc(Cl)cc1)C(=O)c1cccc(S(=O)(=O)N2CCN(Cc3ccccc3)CC2)c1	-5	-12	13	11	15	20
SMILES	M4 PAM	CHO-K1 Ca PAM	CHO-K1 Ca ag	CHO-K1 Ca antag	M4 ag	M4 antag
CCN1CCN(Cc2ccc(NC(=O)c3ccc(C)c(NC(=O)c4c[nH]c5cc(C(F)(F)F)ccc5c4=O)c3)cc2C(F)(F)F)CC1	-1	-16	0	26*!	2	9
O=C1NC(=S)NC1=Cc1ccccc1O	-20	-17	17*	23	134*	13
C1=C(CCNc2ncnc3c2[nH]c2ccccc23)CCCC1	-13	6	15*	29*	14	32*
O=C(CCCCCN1C(=O)c2ccccc2C1=O)Nc1ccc(C(=O)O)cc1	-5	-7	1	-2	3	5
CCCc1ncc(C(=O)c2ccc(OC)cc2)n1C	4	15	19*	6	0	-1
Cc1ccc([C@H]2C(C(=O)O)=CC[C@@H](c3cccs3)N2S(=O)(=O)c2ccc(C)cc2)cc1	13	14	0	-10	0	-6
CCN(CC)C(=O)N1c2ccccc2Sc2ccccc21	-4	3	0	-14	-2	2
COc1cc(/C=C2/SC(=S)NC2=O)ccc1OS(=O)(=O)c1ccc(C)cc1	-13	-4	11	25*	10	11
O=c1[nH]c2cc3c(cc2cc1CN(CCc1ccccc1)C(=S)NCCCN1CCOCC1)OCCO3	-8	-12	-2	60*	3	-3
CCCNc1c(NS(=O)(=O)c2cccs2)c(=O)oc2ccccc12	-2	17	1	-17	1	-4
CC12CCC(=O)N1C(C(=O)NNC(=O)c1cccc(Cl)c1)CS2 (centres undefined)	2	2	1	3	2	0
c1ccn2cc(C34CC5CC(CC(C5)C3)C4)nc2c1	-27	17	1	-25	2	60*
CCN(Cc1ccccc1)Cc1ccc(OCc2ccccc2)cc1	-13	-4	0	13	-2	27*
O=C(O)c1cc(S(=O)(=O)N2CCN(C(=O)c3ccco3)CC2)c(Cl)cc1Cl	14*	17	0	-5	2	-30
O=C(COc1ccc(Cl)cc1)NNC(=O)c1ccc2c(=O)n3c(nc2c1)CCC3	1	-7	0	2	0	-4
COc1ccccc1N1CCN(CC(=O)NCC2CCCO2)CC1 (centres undefined)	-2	-9	0	27*	1	-2
COc1cccc(OC)c1C(=O)Nn1c(-c2cccc(C)c2)nc2ccccc2c1=O	1	-14	1	24*	5	0
CC(NC(=O)Cc1cccs1)C(c1cccs1)N1CCOCC1 (centres undefined)	36*	19	0	-8	1	-2
